In the library only some 17% were active in any assay of this set; here they are far more common.
ClpP mod = qHTS Assay for Activators of ClpP | ATP-dependent Clp protease proteolytic subunit (Bacillus subtilis (strain 168)), P80244 | purified B. subtilis ClpP, FRET peptide cleavage, 20 min | Potency, µM (series often up to 57.5 µM) | 1.9% of 340,000 active | AID 651965, 2013; active = well fitted falling curve with a large enough effect; inconclusive = small, poorly fitted or top-dose-only effect; inactive = no such curve, though single readings can be large or run the other way; also: the source files actives as falling curves though it sought activators and does not explain the sign; nearly all actives have a fitted effect of over 65% in size
Target sequence (P80244 whole entry, looked up): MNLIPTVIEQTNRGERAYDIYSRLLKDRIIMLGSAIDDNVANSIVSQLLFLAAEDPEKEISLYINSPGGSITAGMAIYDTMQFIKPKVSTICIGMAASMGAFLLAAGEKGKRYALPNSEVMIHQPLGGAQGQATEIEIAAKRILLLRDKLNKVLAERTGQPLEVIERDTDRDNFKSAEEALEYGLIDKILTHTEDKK
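FRET quenching reversal measured ClpP activation: 10 microg/mL B. subtilis ClpP at pH 8 with the FRET-FV decapeptide, read at 430 nm after 320 nm excitation. The 20-min minus 0-min signal was scaled between DMSO/no-enzyme wells and ADEP (5.8 microM final).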
TDP1 cell CPT = growth inhibition of DT40 Tdp1-/-;hTDP1 cells with camptothecin (screen for TDP1 inhibitors) | Potency, µM (highest dose often 46.2 µM), most hits filed as inhibitors | chicken DT40 Tdp1-/-;hTDP1 cells + 20 nM CPT, ATP luminescence, 48 h | 12% of 420,000 active; also: nearly all actives have a fitted effect of over 55% in size
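Chicken DT40 Tdp1-/- cells complemented with human TDP1, 400 cells/well, exposed to compounds plus 20 nM camptothecin for at least 48 h at 37 C; viability read as ATP content by CellTiter-Glo luminescence.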
TDP1 block = blocks human tyrosyl-DNA phosphodiesterase 1; Q9NUW8; recombinant TDP1, AlphaScreen DNA substrate cleavage; Potency, µM (top dose mostly 130 µM), usual class: inhibitors; 0.28% of 350,000 active; AID 485290; also: nearly all actives have a fitted effect of over 40% in size
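Steps: enzyme plus compound, 15 min RT; add biotin/phosphotyrosine-FITC oligonucleotide (15 nM final), react 5 min; add donor/acceptor beads (10 ug/ml final), 10 min; read AlphaScreen. Tdp1 at 1 nM final.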
TDP1 cell noCPT = qHTS for Inhibitors of human tyrosyl-DNA phosphodiesterase 1 (TDP1): qHTS in cells in absence of CPT. DT40 Tdp1-/- hTDP1 cells, no CPT, ATP luminescence, 48 h. Potency, µM (top dose mostly 46.2 µM), usual class: inhibitors. AID 686978, 2013. 15% of 420,000 active; also: nearly all actives have a fitted effect of over 55% in size
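Compound effects on proliferation are scored in DT40 Tdp1-/-;hTDP1 cells in the absence of CPT. ATP levels (CellTiter-Glo luminescence) are recorded after a ≥48 hr, 37 °C incubation.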
Numbers stand for hits; ! = not confirmed by another sample; [ ] = another dose, or the depositor's remark. Unless noted, calls follow the shape of the dose curve; as a rule, active = well fitted curve in the direction sought with a large enough effect; inconclusive = small, poorly fitted or top-dose-only effect, or another doubt; inactive = no such curve, though single readings can be large; an effect the other way counts as inactive or inconclusive.

`COC(=O)c1c(NC(=O)/C=C/c2ccc(OC)c(OC)c2)sc2c1CCC2` gave ClpP mod inactive, TDP1 cell CPT inconclusive, TDP1 block inactive[12.3 µM] and TDP1 cell noCPT 9.2µM.
Screening O=C1Nc2ccccc2-c2nnnn2C1N1CCCCC1 (stereo not given) returned ClpP mod inactive, TDP1 cell CPT inactive and TDP1 cell noCPT inactive.
Screening CC(=NNC(=S)N1CC2CCC(CC2)C1)c1ccccn1 returned ClpP mod inactive, TDP1 cell CPT 0.0082µM and TDP1 cell noCPT 0.018µM.
For Cc1[nH]nc2c1C(=O)CCC2 the results were ClpP mod inactive, TDP1 cell CPT 23.1µM, TDP1 block inactive and TDP1 cell noCPT 18.4µM.
`CN(C)S(=O)(=O)N1CCCC(C(=O)c2ccc(-c3ccccc3)cc2)C1` (stereo not given) gave ClpP mod inactive, TDP1 cell CPT inconclusive, TDP1 block inactive and TDP1 cell noCPT 23µM.
CCc1cccc(C)c1NC(=O)C1CN(S(=O)(=O)c2ccccc2)CCN1S(=O)(=O)c1ccccc1 (stereo not given) was read as ClpP mod 25.1µM, TDP1 cell CPT inconclusive, TDP1 block inactive and TDP1 cell noCPT inconclusive.
CCn1ccnc1CN(C)Cc1cn(C)nc1-c1ccccc1F was read as TDP1 cell CPT inactive, TDP1 block inactive and TDP1 cell noCPT inactive.
For COc1ccc(OC)c(-c2ccnc(-n3ncc(C(=O)N(C)CCO)c3C3CC3)n2)c1 the results were TDP1 cell CPT inactive and TDP1 cell noCPT inactive.
For CCOC(=O)c1c(C)nc(-c2ccccc2)nc1N the results were ClpP mod inactive, TDP1 cell CPT inactive, TDP1 block inactive and TDP1 cell noCPT inactive.
`COc1cccc(N2CCN(CC(=O)Nc3ccccc3C(=O)NCCc3ccccc3)CC2)c1` gave ClpP mod inactive, TDP1 cell CPT 21µM, TDP1 block inactive and TDP1 cell noCPT 18µM.
`Cc1[nH]n(-c2ccccc2)c(=O)c1C(C[N+](=O)[O-])c1ccc(F)cc1` (stereo not given) gave ClpP mod inactive, TDP1 cell CPT 7.31µM, TDP1 block inactive and TDP1 cell noCPT 11.6µM.
`CCCCN1C(=O)c2ccc(C(=O)Nc3cccc(C)c3C)cc2C1=O` gave ClpP mod inactive, TDP1 cell CPT inactive, TDP1 block inactive and TDP1 cell noCPT inactive.
`Cc1cc(C)c(C(N)=O)c(Nc2cccc3ccccc23)n1` gave ClpP mod inactive, TDP1 cell CPT inactive, TDP1 block inactive and TDP1 cell noCPT inactive.
CC(C)(C)c1ccc(OCC(=O)N/N=C/c2cc(Br)ccc2OC(=O)c2ccco2)cc1 was read as ClpP mod inactive, TDP1 cell CPT 4.61µM, TDP1 block inactive and TDP1 cell noCPT 4.11µM.
OCCN1CCN(c2nc(-c3ccccc3)nc3c2oc2ccccc23)CC1 was read as ClpP mod inactive, TDP1 cell CPT inconclusive, TDP1 block inactive and TDP1 cell noCPT 16µM.
CCc1ccc(-c2csc(NC(=O)C3=NN(c4ccccc4)C(=O)CC3)n2)cc1 was read as ClpP mod inactive, TDP1 cell CPT inconclusive, TDP1 block inactive and TDP1 cell noCPT 26µM.
Screening CN1CCN(c2ncc3nc(-c4cccc(C#N)c4)c(=O)n(CCC#N)c3n2)CC1 returned TDP1 cell CPT inconclusive and TDP1 cell noCPT 21µM.
Screening O=C1N[C@@H](c2ccccc2)COC(=O)[C@@H](Cc2ccc(F)cc2)CC/C=C/C[C@H]1CC(=O)N(CCO)Cc1ccccc1 returned ClpP mod inactive, TDP1 cell CPT 12µM, TDP1 block inactive and TDP1 cell noCPT 9.2µM.
CCc1nnc(NC(=O)CN2CCCC(C)C2)s1 (stereo not given) was read as ClpP mod inactive, TDP1 cell CPT inactive and TDP1 cell noCPT inactive.
`C=CCSc1nc(C)cc(/C=C\c2ccccc2)c1C#N` gave ClpP mod 28µM, TDP1 cell CPT inactive, TDP1 block inactive and TDP1 cell noCPT inactive.
For Cc1cc(-c2nnc3n2N=C(c2ccc(-c4ccccc4)cc2)CS3)n[nH]1 the results were ClpP mod inactive, TDP1 cell CPT 23.1µM, TDP1 block inactive and TDP1 cell noCPT 14.6µM.
CC(C)CC(NC(=O)C1CCCCC1)C(=O)Nc1cccc(C(F)(F)F)c1 (stereo not given) was read as ClpP mod inactive, TDP1 cell CPT inactive, TDP1 block inactive and TDP1 cell noCPT inactive.
For CCN(Cc1ccc2c(c1)OCO2)C(=O)/C=C/c1cccc(Br)c1 the results were TDP1 cell CPT inactive, TDP1 block inactive and TDP1 cell noCPT inconclusive.
Cc1ccc(C)c(N2CCN(C(=O)Cn3c(C)c4cnn(-c5ccccc5)c(=O)c4c3C)CC2)c1 was read as ClpP mod inactive, TDP1 cell CPT 5.17µM, TDP1 block inactive and TDP1 cell noCPT 2.91µM.
Screening CCOC(=O)C1=C(C)N=c2s/c(=C\c3ccc(O)c([N+](=O)[O-])c3)c(=O)n2C1c1ccccc1OC (stereo not given) returned TDP1 cell CPT inactive and TDP1 cell noCPT 18.4µM.
`O=C(Cc1ccsc1-c1ccccc1)NO` gave ClpP mod inactive, TDP1 cell CPT 26µM, TDP1 block inactive and TDP1 cell noCPT 21µM.
For CCN(Cc1ccccc1)S(=O)(=O)c1ccc(C(=O)N(CCCN(C)C)c2nc3cc4c(cc3s2)OCO4)cc1 the results were ClpP mod inactive, TDP1 cell CPT inconclusive, TDP1 block inactive and TDP1 cell noCPT inactive.
For O=c1c2sc3ccccc3c2n(Cc2cccc(Cl)c2)c(=O)n1Cc1ccccc1 the results were ClpP mod inactive, TDP1 cell CPT 13µM, TDP1 block inactive and TDP1 cell noCPT inconclusive.
`CN1CCN(CCCNC(=S)Nc2ccc(F)c(Cl)c2)CC1` gave TDP1 cell CPT inactive, TDP1 block inactive and TDP1 cell noCPT inactive.
For Cc1ccc(C2=NS(=O)(=O)N(C)C(C(=O)NC3CCCCC3)=C2)cc1 the results were ClpP mod inactive, TDP1 cell CPT inactive and TDP1 cell noCPT inactive.
`COc1ccc(C(=O)CC(=O)C(=O)Nc2cc(C)ccc2C)cc1` gave TDP1 cell CPT inactive and TDP1 cell noCPT inconclusive.
`CCCN1C2=C(C(=O)CC(C)(C)C2)C(c2ccc(F)cc2)C2=C1c1ccccc1C2=O` (stereo not given) gave ClpP mod inactive, TDP1 cell CPT 20µM, TDP1 block inactive and TDP1 cell noCPT inconclusive.
For CCCOC1CCCN(C(=O)CCc2nnc(-c3ccc4c(c3)OCO4)o2)C1 (stereo not given) the results were ClpP mod 20µM, TDP1 cell CPT inactive, TDP1 block inactive and TDP1 cell noCPT inactive.
`COc1ccc(NC(=S)NCc2ccc(S(N)(=O)=O)cc2)c(OC)c1` gave ClpP mod inactive, TDP1 cell CPT inactive, TDP1 block inactive and TDP1 cell noCPT inactive.
Screening COc1cccc(CNC(=O)c2cccc(S(=O)(=O)N3CCN(Cc4ccccc4)CC3)c2)c1 returned ClpP mod inactive, TDP1 cell CPT inactive and TDP1 cell noCPT inactive.
For Cc1ccc(C(=O)C(C)OC(=O)C2CCN(c3ccc(C(F)(F)F)cn3)CC2)cc1 (stereo not given) the results were ClpP mod inactive, TDP1 cell CPT inconclusive, TDP1 block inactive and TDP1 cell noCPT inconclusive.

Assay outcomes as filed in PubChem BioAssay.
